Most compounds without a hit are left out; they make up all but 1.6% or so of the library.
KCNQ2 block – inhibitors of rat KCNQ2 potassium channel; O88943; CHO-K1 KCNQ2, FluxOR thallium flux, 20 min; active compounds read low; B-score at 10 µM; hit rate 1.1% among 310,000;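 active = fluorescence ratio B-score at most minus 3 library SDs, with starting brightness B-score within 2 library SDs, cut at about -5.5 in these data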
Target sequence (O88943 whole entry, looked up): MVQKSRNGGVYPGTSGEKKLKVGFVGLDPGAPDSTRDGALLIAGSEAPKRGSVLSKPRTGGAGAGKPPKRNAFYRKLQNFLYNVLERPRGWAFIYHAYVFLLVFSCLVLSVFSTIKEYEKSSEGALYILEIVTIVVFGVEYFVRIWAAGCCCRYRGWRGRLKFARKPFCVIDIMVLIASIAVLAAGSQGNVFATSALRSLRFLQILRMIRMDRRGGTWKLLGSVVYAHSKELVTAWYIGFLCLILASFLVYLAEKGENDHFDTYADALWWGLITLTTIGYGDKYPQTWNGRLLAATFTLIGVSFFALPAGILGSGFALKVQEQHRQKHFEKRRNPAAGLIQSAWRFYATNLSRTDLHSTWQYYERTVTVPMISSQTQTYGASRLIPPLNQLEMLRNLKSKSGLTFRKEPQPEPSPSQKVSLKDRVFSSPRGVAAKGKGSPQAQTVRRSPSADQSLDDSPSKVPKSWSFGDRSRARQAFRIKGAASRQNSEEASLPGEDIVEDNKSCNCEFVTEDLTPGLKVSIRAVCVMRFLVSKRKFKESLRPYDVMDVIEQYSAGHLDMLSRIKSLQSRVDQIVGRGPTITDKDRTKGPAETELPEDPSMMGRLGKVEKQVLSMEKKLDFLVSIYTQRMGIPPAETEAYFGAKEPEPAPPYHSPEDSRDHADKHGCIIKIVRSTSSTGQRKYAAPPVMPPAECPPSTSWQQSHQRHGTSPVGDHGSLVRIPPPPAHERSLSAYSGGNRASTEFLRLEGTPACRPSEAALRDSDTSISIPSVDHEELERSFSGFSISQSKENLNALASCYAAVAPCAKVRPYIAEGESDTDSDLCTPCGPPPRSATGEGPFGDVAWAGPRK
KCNQ2 enhance – KCNQ2 (rat) channel potentiation; B-score at 10 µM; CHO-K1 KCNQ2, FluxOR thallium flux fluorescence; active compounds read high; hit rate 0.54% among 310,000; O88943;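 active = fluorescence ratio B-score at least 3 SD of library B-scores, with initial fluorescence B-score within 3 of them, cut at about 5.3 in these data; same plate scores as AID 2156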;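 note: B-score of peak minus minimum over baseline fluorescence ratio after K+ and Tl+ stimulus; positive B-score means potentiation of KCNQ2 with more thallium influx and brighter signal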
* = called active by the depositor; i = inactive; · = no result given.

SMILES | KCNQ2 block | KCNQ2 enhance
COc1ccc(-c2nnn(CC(=O)N(CC(=O)NC3CCCC3)c3ccccc3)n2)cc1OC | i | 0.88
COc1ccc(-c2nnc(SC(C)C(=O)NCc3ccc4c(c3)OCO4)n2Cc2ccco2)cc1 (configuration not stated) | -8.2* | -8.2
COCCCNS(=O)(=O)c1ccc(SC)cc1 | i | ·
COc1ccc(CCNC(=O)CSc2cccc3cccnc23)cc1OC | -6.3* | -6.3
Cc1nc(C(=O)Nc2cc(Cl)ccc2Cl)nn1-c1cc(OC(C)C)c(Cl)cc1Cl | -6.4* | -6.4
COC(=O)Cn1c(=NC(=O)c2ccc(OC)cc2)sc2cc(OC)ccc21 | i | 0.3
CN1CCN(C2Cc3cc(Cl)ccc3Sc3cc(F)ccc32)CC1 (configuration not stated) | -6.9* | -6.9
COc1ccc(NC(=O)CC2CCCC2)cc1S(=O)(=O)N1CCCCC1 | i | 1.6
CN(C)c1ccc(/C=N/NC(=O)C(=O)N2CCCCCC2)cc1 | i | ·
Cc1ccc[n+](CC(=O)Nc2cc(C(F)(F)F)ccc2Cl)c1 | i | 1.7
CN(C)CCN1C(=O)c2oc3ccccc3c(=O)c2C1c1cccc(Br)c1 (configuration not stated) | i | ·
COc1ccccc1NS(=O)(=O)c1cc(C(=O)NCC(C)(C)N2CCOCC2)ccc1C | i | 6.7*
O=S(=O)(NCCN1CCOCC1)c1ccc(-c2ccc(S(=O)(=O)NCCN3CCOCC3)cc2)cc1 | i | ·
CC1=C(C(=O)O)N2C(=O)C(NC(=O)c3nn(C)cc3Cl)C2SC1 (configuration not stated) | i | ·
CC(C)(C)C(=O)NC(=S)NNC(=O)c1sc2ccccc2c1Cl | i | 12
COc1ccc(CN(C(C)=O)c2cccc(C)c2C)cc1 | i | ·
Oc1ccccc1-c1n[nH]c(=S)n1Cc1ccccc1 | i | 3.3
Cc1ccccc1NC(=O)CSCc1nc(N)nc(Nc2ccccc2C)n1 | i | 5.7*
CCN(CC)CCNC(=O)c1ccc(NC(=O)c2cn(-c3ccc(F)cc3)nc2-c2cccc(OC)c2)cc1 | i | ·
C=CCN1C(=O)C(Cc2ccccc2)S/C1=N/N=C/c1cccs1 (configuration not stated) | i | ·
CC(=O)c1ccc(NC(=O)C(C)OC(=O)c2cccc(-n3cnnn3)c2)cc1 (configuration not stated) | i | 0.27
O=C(c1ccccc1)N1CCN(C(=O)c2nn3c(C(F)(F)F)cc(-c4ccco4)nc3c2Br)CC1 | i | ·
CC(C)CCNC(=S)Nc1ccc(Br)cc1 | i | 5.3*
CC1=NN(C(=O)COc2ccccc2)C(O)(c2ccccc2)C1 (configuration not stated) | i | 0.2
CCOP(=O)(OCC)C(NC(=O)Nc1ccccc1)c1ccccc1 (configuration not stated) | i | ·
SMILES | KCNQ2 block | KCNQ2 enhance
COc1ccc(-c2cc3nc(C)cc(N4CC(C)CC(C)C4)n3n2)cc1 (configuration not stated) | -6* | -6
Cn1c(CNc2nc3ccccc3n2CCN2CCCCC2)nc2ccccc21 | i | ·
COc1ccc(NC(C#N)c2ccc(OC)cc2)cc1 (configuration not stated) | i | ·
COc1ccc(/C=N/NC(=O)c2ccccc2OCc2ccccc2)c(OC)c1 | -6.8* | -6.8
O=C(Nc1ccccc1)N1CCc2c([nH]c3ccccc23)C1C(F)(F)F (configuration not stated) | i | ·
O=C1[C@@H]2Cc3c([nH]c4ccccc34)CN2C(=O)CN1CCCO | i | 0.73
Clc1ccc(OCCCN2CCCC2)cc1Cl | i | ·
COc1cccc(N=c2oc3ccccc3cc2-c2nc3ccccc3[nH]2)c1 | i | ·
COc1ccc(Cn2nnnc2C(C(C)C)N(Cc2ccco2)Cc2cccs2)cc1 (configuration not stated) | i | ·
CC(C)OC(=O)CSc1nc(-c2ccc(F)cc2)nc2ccc(F)cc12 | i | 0.03
COc1cc2c(cc1Cl)/C(=C\CCN(C)C)c1ccccc1S2 | i | ·
COc1ccc(NC(=O)/C(Cl)=C(/Cl)S(=O)(=O)Cc2ccc(C)cc2)cn1 | i | 5.4*
CC(C)=N/N=C1/NC(=O)C(CC(=O)Nc2cc(Cl)ccc2C)S1 (configuration not stated) | i | 5.8*
O=C(NCC(c1ccco1)N1CCc2ccccc2C1)c1c(F)cccc1F (configuration not stated) | i | 0.53
O=C(CN(Cc1ccco1)S(=O)(=O)c1cccs1)Nc1ccccc1C(F)(F)F | -7* | -7
O=C(CSc1nc2ccccc2s1)N/N=C/c1cc([N+](=O)[O-])ccc1O | i | 1.4
Cc1ccccc1C(=O)NC(=S)Nc1ccc(S(=O)(=O)N(C)c2ccccc2)cc1 | i | ·
Cc1ccc(O)c(C(CC(=O)NC(C)C)c2ccccc2)c1 (configuration not stated) | i | 0.44
O=C(COc1ccc(C(=O)NCCN2CCOCC2)cc1)Nc1cccc(C(F)(F)F)c1 | -5.7* | -5.7
CCOC(=O)C1(CCOc2ccccc2)CCN(Cc2ccc(O)cc2)CC1 | i | 1.6
CCC(C)(C)NC(=O)C(c1ccc(C)cc1)N(CC1CCCO1)C(=O)CNC(=O)c1cccs1 (configuration not stated) | -5.8* | -5.8
CC(=O)N1C(C(=O)O)Cc2c([nH]c3ccccc23)C1(C)C (configuration not stated) | i | 7.3*
O=C(C1CCCO1)N1CCN(C(=S)Nc2cc(F)cc(F)c2)CC1 (configuration not stated) | i | ·
O=C(NCc1ccco1)c1nn2c(C(F)(F)F)cc(-c3cccs3)nc2c1Br | -6.8* | -6.8
Cc1ccccc1Nc1nc(-c2sc(NC(=O)c3cccc(Cl)c3)nc2C)cs1 | i | 0.34
SMILES | KCNQ2 block | KCNQ2 enhance
CN(C)c1nc(SCC(=O)Nc2ccc(Cl)c(Cl)c2)nc(N2CCOCC2)n1 | i | 1.5
CCC(C)c1ccc(OCCCCN2CCOCC2)cc1 (configuration not stated) | i | ·
CSc1nc(NCCOCCO)c2sc3nc(-c4ccco4)c4c(c3c2n1)CCC4 | i | 1.6
Cc1sc2nc(SCC(=O)NCc3ccco3)n(C)c(=O)c2c1C | i | ·
Cc1cc(C(C)(C)C)oc1C(=O)N(CC(=O)NC1CCCC1)c1c(C)cccc1C | -7* | -7
Cc1ccc(NC(=O)C2Cc3ccccc3CN2C(=O)c2ccccc2)cc1Cl (configuration not stated) | -6.1* | -6.1
CCOc1cccc(/C=N/NC(=S)Nc2cc(S(=O)(=O)N3CCOCC3)ccc2N2CCOCC2)c1O | i | 0.33
O=c1oc2ccccc2cc1-c1ccc(O)cc1O | i | ·
S=C(Nc1ccccc1Cl)N1CCCC1 | i | ·
N#Cc1ncccc1CCc1cccc(Cl)c1 | i | 0.49
O=C(Nc1cccc(C(F)(F)F)c1)c1cccnc1N1CCN(CCO)CC1 | i | ·
C/C(=N\NC(=O)c1nnn(-c2nonc2N)c1CN1CCC(C)CC1)c1cccc(Br)c1 | -5.7* | -5.7
Cc1ccc(S(=O)(=O)NCc2ccc(C(=O)N3CCc4ccccc4C3)cc2)cc1 | i | ·
CCCCN(CCCC)C(=O)C1(P(=O)(c2ccccc2)c2ccccc2)CCC1 | -6.2* | -6.2
Cc1ccc(C)c(S(=O)(=O)NCC(c2ccco2)N2CCc3ccccc3C2)c1 (configuration not stated) | i | ·
O=C(Nc1ccccc1F)C1CC1c1ccccc1 (configuration not stated) | i | 4.2
CC(C(=O)N1CCc2ccccc2C1)N1C(=O)c2ccccc2C1=O (configuration not stated) | i | 0.16
CC(=O)c1ccc(S(=O)(=O)N2CCCc3ccccc32)cc1 | i | ·
CCOc1ccc(C2C(C(=O)OC)=CN(C(C)c3ccccc3)C=C2C(=O)OC)cc1 (configuration not stated) | -7.4* | -7.4
CCOc1ccc(CSC(=N)N)cc1 | i | 1.5
COC(=O)c1cn(NC(=O)Cc2cccc(OC)c2)c(=O)c2ccccc12 | i | 7.2*
Cc1ccc(C(=O)COC(=O)C2C3C=CC(C3)C2C(=O)OCC(=O)c2ccc(C)c(C)c2)cc1C (configuration not stated) | -7.5* | -7.5

Compound activity as filed in PubChem.
